Assay results reported in PubChem BioAssay.
Active and inactive are the calls of the source.

Experiments:
[1] = small molecules captured by biotinylated probe aFSTL3 – biochemical, small-molecule microarray, fluorescence 635/667, stem cell growth factor project, primary screen (AID 1064); conditions: higher = more signal;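 note: measures binding of the biotinylated anti-FSTL3 antibody to printed compounds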
[2] = binders from COS7 lysate, DM2A8 probe, primary screen, torsin A project, cell lysate, small-molecule microarray, fluorescence 635/667 (AID 1065); conditions: higher = more signal, COS7 lysate expressing mutant human TOR1A
[3] = small molecules captured by biotinylated probe aFGF2 – biochemical, small-molecule microarray, fluorescence 635/667, stem cell growth factor project, primary screen (AID 1067); conditions: higher = more signal;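 note: measures binding of biotinylated aFGF2 protein to printed compounds on slides; z-score merges feature fluorescence and signal-to-noise across triplicate slides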
[4] = small molecules captured by biotinylated probe aFGF10 – biochemical, small-molecule microarray, fluorescence 635/667, stem cell growth factor project, primary screen (AID 1071); conditions: higher = more signal;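 note: score merges 667 nm spot intensity and signal to noise from triplicate slides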
[5] = molecular target: Neurogenic locus notch homolog protein 2 (Homo sapiens) (UniProt Q04721); test: small molecules binding Notch2 protein – biochemical, small-molecule microarray, 635 nm fluorescence, stem cell growth factors, primary screen (AID 1073); conditions: higher = more signal
Chain of Neurogenic locus notch homolog protein 2 (Homo sapiens) (Q04721 whole entry, looked up, canonical isoform): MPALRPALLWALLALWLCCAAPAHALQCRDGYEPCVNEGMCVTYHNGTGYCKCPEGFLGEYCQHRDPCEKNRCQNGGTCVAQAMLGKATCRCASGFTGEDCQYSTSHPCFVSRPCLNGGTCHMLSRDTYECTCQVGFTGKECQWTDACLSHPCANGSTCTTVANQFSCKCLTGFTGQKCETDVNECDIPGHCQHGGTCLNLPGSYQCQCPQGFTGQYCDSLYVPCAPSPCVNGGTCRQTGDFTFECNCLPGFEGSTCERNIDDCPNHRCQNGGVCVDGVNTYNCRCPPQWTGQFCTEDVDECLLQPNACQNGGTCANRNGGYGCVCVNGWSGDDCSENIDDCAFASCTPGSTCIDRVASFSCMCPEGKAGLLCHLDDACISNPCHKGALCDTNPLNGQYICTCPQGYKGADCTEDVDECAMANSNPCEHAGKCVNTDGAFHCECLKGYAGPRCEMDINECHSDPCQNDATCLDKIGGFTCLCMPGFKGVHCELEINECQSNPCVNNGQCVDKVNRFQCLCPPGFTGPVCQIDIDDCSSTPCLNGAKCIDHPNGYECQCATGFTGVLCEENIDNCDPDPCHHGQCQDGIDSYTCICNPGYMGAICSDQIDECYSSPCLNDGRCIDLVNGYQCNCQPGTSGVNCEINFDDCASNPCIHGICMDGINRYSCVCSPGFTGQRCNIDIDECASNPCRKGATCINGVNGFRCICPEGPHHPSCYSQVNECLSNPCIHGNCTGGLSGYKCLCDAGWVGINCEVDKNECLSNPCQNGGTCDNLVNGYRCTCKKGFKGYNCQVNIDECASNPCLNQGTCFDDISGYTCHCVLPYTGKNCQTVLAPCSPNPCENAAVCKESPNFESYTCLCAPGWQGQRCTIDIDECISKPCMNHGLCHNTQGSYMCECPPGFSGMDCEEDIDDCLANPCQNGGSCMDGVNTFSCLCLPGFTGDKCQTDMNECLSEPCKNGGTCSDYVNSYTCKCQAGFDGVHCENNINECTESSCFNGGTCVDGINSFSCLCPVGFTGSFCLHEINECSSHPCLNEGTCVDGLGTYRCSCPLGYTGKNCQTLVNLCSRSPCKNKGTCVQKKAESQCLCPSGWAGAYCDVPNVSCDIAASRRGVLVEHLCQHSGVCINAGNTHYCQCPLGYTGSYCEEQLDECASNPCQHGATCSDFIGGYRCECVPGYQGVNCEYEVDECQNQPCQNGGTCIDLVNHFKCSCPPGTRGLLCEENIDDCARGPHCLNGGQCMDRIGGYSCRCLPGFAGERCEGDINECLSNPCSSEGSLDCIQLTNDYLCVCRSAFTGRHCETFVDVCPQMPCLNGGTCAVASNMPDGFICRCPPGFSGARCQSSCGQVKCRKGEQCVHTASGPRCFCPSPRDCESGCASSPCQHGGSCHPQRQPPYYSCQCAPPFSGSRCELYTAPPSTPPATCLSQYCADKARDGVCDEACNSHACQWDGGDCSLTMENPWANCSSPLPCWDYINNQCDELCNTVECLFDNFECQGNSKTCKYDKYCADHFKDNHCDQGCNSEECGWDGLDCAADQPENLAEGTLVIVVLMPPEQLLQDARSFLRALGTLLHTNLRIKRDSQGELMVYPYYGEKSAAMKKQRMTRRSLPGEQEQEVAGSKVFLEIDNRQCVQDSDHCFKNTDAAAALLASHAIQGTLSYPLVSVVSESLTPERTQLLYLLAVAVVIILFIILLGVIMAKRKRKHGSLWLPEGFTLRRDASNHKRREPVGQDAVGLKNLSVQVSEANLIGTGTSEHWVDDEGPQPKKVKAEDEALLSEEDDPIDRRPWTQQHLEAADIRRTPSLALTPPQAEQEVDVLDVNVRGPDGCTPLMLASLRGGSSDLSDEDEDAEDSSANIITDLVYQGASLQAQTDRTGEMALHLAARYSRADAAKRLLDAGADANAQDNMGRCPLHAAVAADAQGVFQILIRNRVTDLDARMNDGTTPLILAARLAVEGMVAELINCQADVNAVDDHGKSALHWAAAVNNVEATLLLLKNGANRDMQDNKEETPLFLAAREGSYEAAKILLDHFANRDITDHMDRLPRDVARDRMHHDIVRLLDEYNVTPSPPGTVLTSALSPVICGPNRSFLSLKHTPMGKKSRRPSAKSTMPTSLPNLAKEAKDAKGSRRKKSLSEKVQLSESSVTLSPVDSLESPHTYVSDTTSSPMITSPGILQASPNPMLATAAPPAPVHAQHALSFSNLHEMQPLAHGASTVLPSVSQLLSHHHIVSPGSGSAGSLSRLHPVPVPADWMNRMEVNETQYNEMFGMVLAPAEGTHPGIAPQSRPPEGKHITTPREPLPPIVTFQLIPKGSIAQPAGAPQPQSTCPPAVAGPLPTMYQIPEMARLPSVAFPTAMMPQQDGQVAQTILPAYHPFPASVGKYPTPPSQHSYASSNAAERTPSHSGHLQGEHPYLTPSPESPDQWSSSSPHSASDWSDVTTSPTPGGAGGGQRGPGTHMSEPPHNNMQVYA

[6] = molecular target: Pro-neuregulin-1, membrane-bound isoform (Homo sapiens) (UniProt Q02297); test: small molecules binding neuregulin-1 protein – biochemical, small-molecule microarray, fluorescence 635/667, psychiatric disease protein project, primary screen (AID 1075); conditions: NRG1 binding, 635 nm fluorescence, higher = more signal;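 note: score combines 667 nm spot fluorescence with signal to noise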
Chain of Pro-neuregulin-1, membrane-bound isoform (Homo sapiens) (Q02297 whole entry, looked up, the tested form may be a part, canonical isoform): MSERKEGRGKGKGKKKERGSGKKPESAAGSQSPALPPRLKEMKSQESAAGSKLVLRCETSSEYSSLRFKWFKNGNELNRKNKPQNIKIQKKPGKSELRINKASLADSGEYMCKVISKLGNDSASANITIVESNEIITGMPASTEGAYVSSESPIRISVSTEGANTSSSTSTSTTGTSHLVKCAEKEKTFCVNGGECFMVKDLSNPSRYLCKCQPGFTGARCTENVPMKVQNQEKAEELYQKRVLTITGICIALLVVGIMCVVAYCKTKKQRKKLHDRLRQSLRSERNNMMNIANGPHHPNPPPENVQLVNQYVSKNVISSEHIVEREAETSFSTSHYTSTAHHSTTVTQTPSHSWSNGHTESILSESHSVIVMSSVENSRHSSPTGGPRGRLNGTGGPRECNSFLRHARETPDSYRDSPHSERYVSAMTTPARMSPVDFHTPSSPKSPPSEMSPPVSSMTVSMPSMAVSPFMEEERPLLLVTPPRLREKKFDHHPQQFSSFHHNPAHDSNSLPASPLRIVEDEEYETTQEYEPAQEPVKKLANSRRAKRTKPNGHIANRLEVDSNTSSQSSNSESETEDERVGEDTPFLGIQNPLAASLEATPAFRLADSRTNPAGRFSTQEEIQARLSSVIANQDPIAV

[7] = system: Neuregulin-1 EGF-like domain; test: small molecules binding NRG1 EGF domain – biochemical, small-molecule microarray, 635 nm fluorescence, primary screen (AID 1081); conditions: higher = more signal;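 note: binding of the protein to compounds printed on small-molecule microarray slides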
[8] = FRG1 expression reporter modulators in myotubes – cell-based, C2C12 myotubes, firefly/Renilla luciferase, luminescence, FRG1 inhibition for FSHD, primary screen (AID 1084); conditions: FRG1 promoter luciferase, higher = more signal, called active from +8 up or from −8 down
[9] = small molecules captured by biotinylated probe aFST – biochemical, small-molecule microarray, fluorescence 635/667, stem cell growth factor project, primary screen (AID 1086); conditions: higher = more signal;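 note: score merges 667 nm fluorescence with signal-to-noise of each printed compound spot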
[10] = binders of probe aHhip on microarray, primary screen, stem cell growth factor project, biochemical, small-molecule microarray, fluorescence 635/667 (AID 1087); conditions: higher = more signal;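 note: score merges spot fluorescence at 667nm with spot signal to noise ratio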
[11] = system: PRMT1 (protein arginine N-methyltransferase 1); test: small molecules binding arginine methyltransferase PRMT1 – biochemical, small-molecule microarray, 635 nm fluorescence, primary screen (AID 1088); conditions: higher = more signal;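 note: binding of Prmt1 protein to compounds spotted on small-molecule microarray slides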
[12] = growth effects on S. cerevisiae YJM789 – YJM789 clinical isolate, OD600, 24 h, basal, primary screen (AID 1089); conditions: higher = more signal, called active from +8 up or from −8 down;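 note: growth of clinical yeast isolate S. cerevisiae YJM 789 seeded 1000 cells per well; test concentration not given here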
[13] = S. pombe growth modifiers, basal conditions – strain 972, OD600, 24 h, no modulator, primary screen (AID 1090);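 note: basal condition with compound alone and no growth modifier present; test concentration not given here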; conditions: S. pombe 972 growth, higher = more signal, called active from +8 up or from −8 down
[14] = budding yeast growth modifiers under rapamycin – strain BY4716, OD600, 96 h, primary screen (AID 1091); note: test concentration not given here; conditions: S. cerevisiae BY4716 + rapamycin, higher = more signal, called active from +8 up or from −8 down
[15] = molecular target: Torsin-1A-interacting protein 2 (Homo sapiens) (UniProt Q8NFQ8); test: small molecules binding lysate-expressed LULL1 – cell lysate, human LULL1 lysate, 635/667 nm fluorescence, primary screen (AID 1092); conditions: small-molecule microarray, hLULL1 lysate binding, 635 nm fluorescence; higher = more signal;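 note: probe is lysate of COS7 cells overexpressing human LULL1; score merges per-feature 667 nm fluorescence with signal-to-noise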
Chain of Torsin-1A-interacting protein 2 (Homo sapiens) (Q8NFQ8 whole entry, looked up): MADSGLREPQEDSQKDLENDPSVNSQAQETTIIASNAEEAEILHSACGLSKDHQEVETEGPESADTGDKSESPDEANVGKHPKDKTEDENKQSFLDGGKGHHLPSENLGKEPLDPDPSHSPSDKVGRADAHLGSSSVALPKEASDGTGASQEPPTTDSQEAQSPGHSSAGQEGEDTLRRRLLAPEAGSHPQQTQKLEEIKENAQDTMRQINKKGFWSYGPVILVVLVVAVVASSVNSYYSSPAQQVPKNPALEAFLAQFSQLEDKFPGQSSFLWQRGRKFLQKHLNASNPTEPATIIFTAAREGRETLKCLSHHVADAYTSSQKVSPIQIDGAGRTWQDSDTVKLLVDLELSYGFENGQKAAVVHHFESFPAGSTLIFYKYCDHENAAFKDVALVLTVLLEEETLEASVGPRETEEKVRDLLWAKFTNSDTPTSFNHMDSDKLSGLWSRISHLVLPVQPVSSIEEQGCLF

[16] = optical density change of DRC41 E. coli – strain DRC41, OD650, 24 h, E. coli filamentation project, primary screen (AID 1093);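 note: MC1000 strain lacking acrAB efflux and sulA so SOS filamentation is blocked; test concentration not given here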; conditions: E. coli DRC41 growth, higher = more signal, called active from +8 up or from −8 down
[17] = probe aLefty2 binding to arrayed compounds – biochemical, biotinylated probe, 635/667 nm fluorescence, primary screen (AID 1094); conditions: small-molecule microarray, higher = more signal;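 note: score merges spot fluorescence near 667 nm with spot signal-to-noise ratio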

Compound | composite z-score [1] | composite z-score [2] | composite z-score [3] | composite z-score [4] | composite z-score [5] | composite z-score [6] | composite z-score [7] | z-score [8] | composite z-score [9] | composite z-score [10] | composite z-score [11] | z-score [12] | z-score [13] | z-score [14] | composite z-score [15] | z-score [16] | composite z-score [17]
CCOC(=O)C[C@H]1[C@H](OC(=O)Cc2ccc3c(c2)OCO3)[C@@H](NC(=O)c2ccc3ccccc3c2)c2cc(OCCCO)ccc2N1C(=O)c1ccc2ccccc2n1 | -0.123 | 0.243 | -0.161 | 0.319 | 0.429 | 0.799 | 0.8 | -3.68 (inactive) | 0.233 | -0.132 | 0.144 | -3.45 (inactive) | -3.3 (inactive) | -2.38 (inactive) | 1.44 | 0.135 (inactive) | -0.0865
[N-]=[N+]=NCc1ccccc1C[C@@]1(C(=O)NCc2ccccc2)N=C(c2ccc(OCCCO)cc2)O[C@@H]1c1ccccc1 | 1.16 | 0.997 | 0.0336 | 0.422 | 0.853 | 0.457 | 0.856 | -3.28 (inactive) | 0.551 | -0.191 | 0.475 | 1.06 (inactive) | 0.393 (inactive) | 32.7 (active) | 1.82 | 2.1 (inactive) | 0.247
CCCCCCC#C[Si](O[C@H](c1ccccc1)c1cn(Cc2ccccc2)nn1)(C(C)C)C(C)C | -0.331 | -0.0435 | 0.0339 | 0.388 | 0.433 | -0.0854 | -0.0419 | -0.494 (inactive) | 0.129 | 0.243 | 0.63 | -0.501 (inactive) | -1.19 (inactive) | -0.287 (inactive) | 0.468 | 2.25 (inactive) | -0.0153
COc1ccc([Si](C)(C)[C@H]2[C@H](CC(=O)N(CCO)Cc3ccccc3)O[C@@]3(C(=O)N(Cc4ccc(N5CCOC5=O)cc4)c4ccccc43)[C@@H]2C)cc1 | 0.0147 | 0.285 | -0.105 | 0.202 | 0.135 | 0.869 | 1.01 | -2.95 (inactive) | -0.158 | -0.0618 | 0.92 | 0.473 (inactive) | 0.273 (inactive) | 3.26 (inactive) | 1.98 | 1.46 (inactive) | -0.0595
C=C(/C(=C/C[C@H](OC(C)=O)c1cccc(OCCO)c1)c1cc(C(=O)OC)ccc1OC)C(C)C | 0.037 | 0.0106 | -0.128 | 0.437 | -1.02 | 1.04 | 0.274 | -0.698 (inactive) | -0.24 | 0.0623 | 0.359 | 0.0359 (inactive) | -1.37 (inactive) | -0.954 (inactive) | 0.41 | 1.73 (inactive) | -0.189
